# Screens: PubChem BioAssay, several laboratories
# An excerpt weighted towards active compounds, which were near 27% of everything screened.
# CYP2C9 inh: inhibitors of human CYP2C9 | CYP2C9 Supersomes, luciferin-H conversion, luminescence | inhibition, % at 5 µM | actives 20% (n = 96,000);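 active means blocking of liver enzyme CYP2C9 beyond about 50% at 5 µM, limit read from the data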
# sEH inh: inhibitors of human soluble epoxide hydrolase. actives 0.34% (n = 91,000). recombinant human sEH enzymatic activity assay. AID 707. P34913. inhibition, % at 2 µM; in the data active means inhibition above about 80%
# sEH act: increases human soluble epoxide hydrolase activity; actives 0.04% (n = 91,000); purified human sEH enzymatic activity, activator screen; activation, % at 2 µM; P34913; in the data active means activation above about 37%
# CYP2C19 inhib: inhibitors of human CYP2C19; CYP2C19 Supersomes, luciferin-H EGE luminescence, 30 min; actives 21% (n = 96,000); P33261; inhibition, % at 5 µM;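 active means CYP2C19 inhibition above a set limit at 5 µM in the primary screen, cut at about 50% in these data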;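 further: plate controls were negative control wells for no effect and 2.5 mM tranylcypromine positive control for full effect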
# CYP2C19 act: increases human CYP2C19 enzyme activity | P33261 | recombinant CYP2C19, luciferin-H EGE luminescence; hits give high values; 0 = fully inhibited enzyme, 1 = untreated enzyme | activation factor at 5 µM | 96,000 tested, under 10 active;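 active means activation factor of at least 2 at 5 µM in the primary screen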;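 further: 0 = wells with 2.5 mM tranylcypromine and 1 = vehicle-only wells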
# CYP2C9 act: increases human cytochrome P450 2C9 activity; P11712; recombinant CYP2C9, luciferin-H conversion, luminescence; hits give high values; factor 1 = untreated enzyme, 0 = blocked; activation factor at 5 µM; actives 1.4% (n = 96,000);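 active means activation factor of 2 or more for CYP2C9 at a 5 µM dose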;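 further: 0 = sulfaphenazole-blocked wells and 1 = vehicle-only wells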
# Active calls of the source: *; · = not tested or not shown.
SMILES,CYP2C9 inh,sEH inh,sEH act,CYP2C19 inhib,CYP2C19 act,CYP2C9 act
CCc1nc(C)cn1S(=O)(=O)c1cc(C)c(OC)c(C)c1C,-5,-2,4,62*,0.4,1
Cc1ccc(C)c(-n2nnnc2Sc2nnnn2-c2ccccc2)c1,·,4,-2,·,·,·
CC(=O)c1c(N)c(C#N)c(C)n1-c1ccc(Br)cc1,4,-7,5,94*,0.1,1
CC1=CC(C)(C)N(S(=O)(=O)c2ccc(C)cc2)c2ccccc21,62*,-3,0,44,0.6,0.4
COc1ccccc1-c1nc(S(=O)(=O)c2ccc(Cl)cc2)c(N(C)C)o1,-29,3,-1,-15,1.1,1.3
CC1=NN(c2nc(-c3ccc(Cl)cc3)cs2)C(=O)C1,60*,-3,4,-8,1.1,0.4
Cc1ccc(C(=O)C2COC(=O)C2)cc1 (configuration not stated),-7,-4,7,0,1,1.1
COc1ccc(NC(=O)C23CCC(C2)C(C)(C)C3=O)cc1 (configuration not stated),21,8,-6,34,0.7,0.8
CC1CCN(C(=O)N2c3ccccc3Sc3ccccc32)CC1,-1,-17,14,15,0.8,1
O=C(C1CCCN(S(=O)(=O)c2cccc3nonc23)C1)N1CCC(Cc2ccccc2)CC1 (configuration not stated),-79,-4,2,51*,0.5,1.8
CC1=C(C(=O)Nc2ccccc2C)C(c2ccc(C)o2)n2c(s/c(=C/c3ccccc3)c2=O)=N1 (configuration not stated),38,10,-13,-7,1.1,0.6
Cc1ccc(N2C(=O)c3n[nH]c(C)c3C2c2ccco2)cc1 (configuration not stated),-6,16,-11,6,0.9,1.1
Cn1nc(-c2ccc(N3CCOCC3)c(NS(=O)(=O)c3ccccc3)c2)c2ccccc2c1=O,16,6,-4,53*,0.5,0.8
Nc1c(C(=O)OCC2CCCO2)c2nc3ccccc3nc2n1C1CCCC1 (configuration not stated),55*,-4,5,20,0.8,0.4
O=C1NC(=Nc2cccc(Cl)c2)SC1Cc1cccc(Cl)c1Cl (configuration not stated),22,20,-19,10,0.9,0.8
COc1cc(C(=O)N2CCCC(c3nc(-c4cccs4)no3)C2)cc(OC)c1OC (configuration not stated),47,-5,10,56*,0.4,0.5
CN(Cc1ccccc1)C(=O)Cn1cccc1C(=O)c1ccccc1,30,9,-7,70*,0.3,0.7
O=C(COC(=O)CCC(=O)c1cccs1)Nc1cccc(S(=O)(=O)N2CCOCC2)c1,30,9,-6,64*,0.4,0.7
CCOC(=O)C1CCN(C(=O)Nc2ccc3nc(C)c(C)nc3c2)CC1,1,16,-15,2,1,1
COc1ccccc1CNS(=O)(=O)c1c(C)noc1C,23,·,·,43,0.6,0.8
Cc1ccc(S(=O)(=O)N(CC(=O)N/N=C/c2cccc(C)c2)c2cccc3cccnc23)cc1,11,-7,9,-11,1.1,0.9
O=C1C(N2CCOCC2)=C(n2nnc3ccccc32)C(=O)c2ccccc21,90*,-1,4,100*,0,0.1
O=C(CSc1nnc(CNC(=O)c2c(F)cccc2Cl)o1)Nc1ccccc1,2,4,-3,2,1,1
COc1cccc(N(CC(=O)Nc2ccccc2C)S(C)(=O)=O)c1,17,-4,4,63*,0.4,0.8
Cn1nnnc1SCC(=O)Nc1ccccc1N1CCCCC1,·,2,0,·,·,·
SMILES,CYP2C9 inh,sEH inh,sEH act,CYP2C19 inhib,CYP2C19 act,CYP2C9 act
Cc1csc2nc(CCNS(=O)(=O)c3cccs3)cn12,-21,15,-16,70*,0.3,1.2
CCCn1c2c(c(O)c(C(=O)Nc3nc(C)cs3)c1=O)CCCC2,5,·,·,0,1,0.9
CCCCOC(=O)CN1C(=O)c2ccc(C(=O)OCCCC)cc2C1=O,70*,1,-3,88*,0.1,0.3
CCOC(=O)c1oc2cc(C)cc(O)c2c(=O)c1-c1csc(C)n1,-28,14,-14,4,1,1.3
O=C(NCCc1ccccc1)C1CCCN(S(=O)(=O)c2cccc3nonc23)C1 (configuration not stated),10,68,-68,7,0.9,0.9
CCOC(=O)c1cc(C(C)(C)C)oc1CNC(=O)c1c(C)oc2c1CCCC2,·,-1,4,·,·,·
Cc1c(OC(=O)c2ccc([N+](=O)[O-])cc2)c2c(c[n+]1C)COC(C)(C)OC2,24,3,-4,8,0.9,0.8
CC(=O)N(C(C)=O)C1=C(C#N)C2(CCCCC2)Cc2ccccc21,24,-5,8,21,0.8,0.8
Cc1ccc(N2C(=O)CC(n3ccnc3)C2=O)cc1C (configuration not stated),5,-10,11,58*,0.4,0.9
